Screening data from PubChem.
Only some compounds are listed: those with a hit (about 3.4% of all), similar ones and a draw of the others.
GPR151 activ: activators of human GPR151, primary screen, cell-based, PathHunter beta-arrestin, luminescence; activation, % at 11.2 µM; G-protein coupled receptor 151 (Homo sapiens), Q8TDV0; actives 1% (n = 650,000); PathHunter beta-arrestin GPR151 cells; AID 1508602, 2020; in the data active = activation above about 4.9%;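 also: 0% = median of compound wells and 100% = cells with positive control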
Target sequence (Q8TDV0 whole entry, looked up): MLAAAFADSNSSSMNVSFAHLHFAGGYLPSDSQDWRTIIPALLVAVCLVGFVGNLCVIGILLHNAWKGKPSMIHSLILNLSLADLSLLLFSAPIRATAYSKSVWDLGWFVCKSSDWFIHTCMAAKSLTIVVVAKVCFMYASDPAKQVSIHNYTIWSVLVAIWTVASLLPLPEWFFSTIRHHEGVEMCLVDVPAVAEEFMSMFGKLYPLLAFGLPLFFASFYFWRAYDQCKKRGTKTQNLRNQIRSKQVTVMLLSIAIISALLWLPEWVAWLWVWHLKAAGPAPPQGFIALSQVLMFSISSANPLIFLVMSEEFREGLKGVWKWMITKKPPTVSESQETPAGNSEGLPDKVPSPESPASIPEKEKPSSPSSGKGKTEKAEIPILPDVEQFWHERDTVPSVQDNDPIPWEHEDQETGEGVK
MITF primary: MITF inhibitors, primary screen, biochemical, AlphaScreen, human | AlphaScreen MITF homodimerization, bead proximity signal | inhibition, % at 2.6 µM | actives 0.91% (n = 650,000) | AID 1259374, 2018; in the data active = inhibition above about 50%;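 also: 0% = vehicle wells with protein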
TEAD-YAP block: TEAD-YAP interaction inhibition, primary screen, TEAD-YAP interaction inhibitor project, luminescence, HEK-TIYL cells; inhibition, % at 9.12 µM; TEAD-Gal4/YAP UAS-luciferase luminescence; actives 1.4% (n = 640,000); AID 1259422, 2018; in the data active = inhibition above about 32%;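 also: 0% = median of test compound wells and 100% = reference inhibitor wells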
FBW7 activator: FBW7 E3 ligase activators, primary screen, biochemical, AlphaScreen, human. normalized activity (activation), % at 26.1 µM. F-box/WD repeat-containing protein 7 (Homo sapiens), Q969H0. AlphaScreen FBW7–phospho-cyclin E peptide binding, activator screen. actives 0.13% (n = 650,000); in the data active = normalized activity above about 1.9%;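 also: purified mutant Fbw7 with reduced substrate affinity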
GPR151 conf act: GPR151 activators, triplicate retest, confirmation, cell-based, PathHunter beta-arrestin, luminescence | shares compounds with GPR151 activ | GPR151 PathHunter beta-arrestin cells, 90 min; % of EA-reagent control over plate median | activation, % at 11.2 µM | 6,700 tested, under 10 active | AID 1508609, 2020;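 active = mean percent activation across replicates above the confirmation screen cutoff of 4.91%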
GPR119 ag: GPR119 activators in beta-arrestin cells, counter-screen for GPR151 activator project, cell-based, PathHunter beta-arrestin, luminescence, triplicate | actives 0.3% (n = 6,700) | activation, % at 11.2 µM | shares compounds with GPR151 activ | 90 min; 0 = compound-well median, 100 = enzyme-acceptor control;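 active = mean percent activation in the counterscreen above 29.09%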;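 also: counterscreen on off-target GPR119 to flag nonselective hits from the GPR151 activator screen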
* = called active by the depositor; . = no result given.

SMILES | GPR151 activ | MITF primary | TEAD-YAP block | FBW7 activator | GPR151 conf act | GPR119 ag
CCOC(=O)c1c(NC(=O)c2cccs2)sc(C(=O)Nc2ccc(OC)cc2OC)c1C | 5.2* | -0.7 | -4.2 | 0.0 | 0.9 | 3.7
O=C(Nc1nc2c(s1)CCCC2)c1ccccc1I | 2.3 | -1.9 | -75.0 | -0.1 | . | .
C=CCN(C#N)c1nc(OC)nc(N2CCCC2)n1 | 13.9* | 9.7 | -1.5 | 0.2 | 0.9 | 7.3
Cc1ccc(SCC(=O)Nc2cccc(F)c2)cc1 | 6.4* | -10.3 | -56.7 | -0.1 | -0.5 | -5.5
Cc1cc(NCCN(C(C)C)C(C)C)nc(Nc2ccc(C(F)(F)F)cc2)n1 | 1.5 | -0.6 | 1.5 | 0.2 | . | .
COc1ccc(C(O)CN2C3=NCCCN3c3ccccc32)cc1 (stereo not given) | 5.1* | -17.7 | -2.2 | -0.1 | 0.8 | 19.4
Cc1ccc(C(=O)NC2=NCCS2)cc1 | -2.1 | 2.2 | -66.8 | 0.0 | . | .
OCC1CCN(C2CCCN(Cc3cccc(Cl)c3)C2)CC1 (stereo not given) | -1.0 | 13.2 | 7.5 | 0.2 | . | .
COc1cc(/C=C2\C(=O)N(C)C(=O)N(c3ccccc3)C2=O)cc(OC)c1O | -0.3 | -14.0 | -4.4 | -0.1 | . | .
O=C(CSC1=NC(=O)C(Cc2ccccc2)C(=O)N1)Nc1ccccc1 (stereo not given) | -1.3 | -1.1 | 3.5 | 0.0 | . | .
CCOC(=O)C1=C(C)NC(C)=C(C(=O)OCC)C1c1ccc(-c2ccc(C)cc2)o1 | -1.6 | 11.5 | -12.1 | 1.1 | . | .
COc1ccc(CCNC(=O)c2cccc(Nc3nc4ccccc4n3C)n2)cc1 | 7.8* | 39.3 | 11.5 | 0.0 | -0.8 | -16.2
Cc1c(N2C(=O)c3ccc(Br)cc3C2=O)c(=O)n(-c2ccccc2)n1C | 5.2* | 2.5 | -5.0 | -0.1 | -0.3 | -3.9
O=C1c2ccccc2CN1c1ccccc1 | -4.9 | 1.1 | -45.8 | -0.1 | . | .
CC(C)N(C(=O)Cn1c(SCC(=O)N2CCCC2)nc2ccccc21)C(C)C | 7.9* | -0.3 | -5.4 | 0.1 | 0.2 | 5.0
CSc1cccc(N=CC2=C(O)CC(C)(C)CC2=O)c1 | 7.1* | -10.9 | 3.4 | 0.0 | -0.7 | -3.7
CC(=O)c1c(C)[nH]c(C(=O)CSc2nnc(Nc3cccc(C)c3)s2)c1C | -1.8 | -1.1 | -13.3 | -0.1 | . | .
CCC[C@@H]1NC(=O)[C@@H]2C[C@H](NCc3cc(C)ccc3F)CN2C1=O | 9.4* | -1.9 | -7.2 | -0.1 | 2.0 | 11.3
COc1ccc(NC(=O)Cc2c(C(=O)O)[nH]c3ccccc23)c(OC)c1 | 2.6 | 11.7 | 6.2 | 0.6 | . | .
COC(=O)C(CC(C)C)NC(=O)CSC1=NC(=O)C(c2ccccc2)C(=O)N1 (stereo not given) | 5.6* | 5.0 | -0.4 | 0.2 | -0.8 | -16.1
COc1ccccc1N1CCN(c2nnc(SCc3ccccn3)s2)CC1 | -1.0 | 2.0 | -40.3 | -0.1 | . | .
O=C1c2ccccc2NC(c2cccc([N+](=O)[O-])c2)N1c1ccc2ccccc2c1 (stereo not given) | -0.9 | 2.5 | -42.2 | -0.2 | . | .
O=C(NC1CC1)C1CCN(c2ccc(-c3ccccc3)nn2)CC1 | -4.6 | -1.3 | 10.1 | 0.1 | . | .
COc1ccc(OC)c(CN2CCN(c3ccccc3OC)CC2)c1 | -1.2 | 22.8 | 3.0 | 0.8 | . | .
Nc1ccccc1S(=O)(=O)Nc1ccccc1 | 5.0* | 0.9 | 6.3 | 0.0 | -1.2 | -10.4
CCN(CC)C(=O)C1CCCN(c2ccc([N+](=O)[O-])cc2S(=O)(=O)N2CCCC2)C1 (stereo not given) | 7.0* | -3.5 | -16.8 | 0.1 | 0.2 | 14.5
Cc1cccc(OCC(=O)Nc2ccc3c(c2)CCCN3C(=O)c2cccs2)c1 | -0.4 | 8.9 | 2.6 | 0.0 | . | .
CN1CCN(c2ccc(-c3nc4ccc(C(=O)NCc5cccc(C(F)(F)F)c5)cc4s3)cc2)CC1 | 5.8* | -3.8 | 16.2 | 0.2 | -1.0 | -18.8
